Screening results: PubChem, several laboratories
RecA intein inh – Mtb RecA intein splicing inhibition. inhibition, % (test concentration not listed). 290,000 tested, 0.75% active. AID 2221. cell-free RecA intein splicing, fluorescence; in the data active = inhibition above about 30%;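 also: 0% = vehicle wells and 100% = reference inhibitor control wells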
GDH-TPI counter-1 – GDH-TPI coupled enzyme inhibition counter-screen | GDH-TPI coupled enzyme counterscreen, NADH absorbance | inhibition, % at 4.8 µM | 360,000 tested, 1.2% active; in the data active = inhibition above about 30%;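 also: 0% = DMSO wells and 100% = wells lacking the enzyme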
Rv3671c inh – inhibitors of M. tuberculosis serine protease Rv3671c. 320,000 tested, 0.048% active. inhibition, % at 5.96 µM. P9WHR9; in the data active = inhibition above about 38%;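 also: extracellular domain of Rv3671c used as enzyme; 0% = enzyme with DMSO and 100% = no enzyme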
UGM FP inh – Mtb UDP-galactopyranose mutase inhibition. inhibition, % at 10 µM. purified UGM, fluorescence polarization probe displacement. AID 504406. 320,000 tested, 0.06% active. P9WIQ1; in the data active = inhibition above about 10%, passing the limit was not always enough
Target sequence (P9WIQ1 whole entry, looked up): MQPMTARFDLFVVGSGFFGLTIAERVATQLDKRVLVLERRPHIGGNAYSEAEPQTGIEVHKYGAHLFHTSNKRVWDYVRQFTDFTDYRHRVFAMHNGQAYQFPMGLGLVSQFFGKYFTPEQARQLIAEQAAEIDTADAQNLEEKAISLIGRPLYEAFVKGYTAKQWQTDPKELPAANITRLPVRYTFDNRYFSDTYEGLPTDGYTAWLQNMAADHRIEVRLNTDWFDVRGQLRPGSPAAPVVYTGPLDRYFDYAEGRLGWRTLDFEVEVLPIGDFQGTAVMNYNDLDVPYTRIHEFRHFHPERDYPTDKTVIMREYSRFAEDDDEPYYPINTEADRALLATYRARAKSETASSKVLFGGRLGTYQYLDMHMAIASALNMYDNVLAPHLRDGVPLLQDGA
Mtb FBA inh – inhibitors of M. tuberculosis fructose-bisphosphate aldolase; P9WQA3; purified M. tuberculosis FBA, fluorescence read-out; inhibition, % at 1 µM; 360,000 tested, 2.3% active; AID 588726;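 also: 0% = vehicle and 100% = reference inhibitor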
Mtb bLac sens – beta-lactam sensitization of Mtb H37Rv. M. tuberculosis H37Rv growth with meropenem, percent inhibition. 330,000 tested, 0.27% active. inhibition, % at 25 µM; call rule not given here;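 also: growth measured after seven days incubation then overnight dye step; 0% = bacteria only wells and 100% = bacteria with antibiotic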
Mtb FBA confirm – confirmation of M. tuberculosis fructose-bisphosphate aldolase inhibitors | shares compounds with Mtb FBA inh | purified M. tuberculosis FBA, fluorescence read-out | inhibition, % at 1 µM | 5,600 tested, 78% active | AID 651616;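 also: 0% = vehicle wells and 100% = reference inhibitor wells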
GDH-TPI counter-2 – counter-screen for M. tuberculosis FBA inhibitors: GDH-TPI coupled enzyme inhibition; shares compounds with Mtb FBA inh; GDH-TPI coupled enzyme counterscreen, fluorescence; inhibition, % at 1 µM; 5,600 tested, 81% active; in the data active = inhibition above about 10%
Active calls of the source: *; x = not tested or not shown; + = active, no number. An excerpt weighted towards active compounds, which were near 4% of everything screened. Rule as the data show it, unless noted: active = inhibition above about 27%; inactive = the rest.

SMILES	RecA intein inh	GDH-TPI counter-1	Rv3671c inh	UGM FP inh	Mtb FBA inh	Mtb bLac sens	Mtb FBA confirm	GDH-TPI counter-2
OCCCNc1ncnc2oc(-c3ccccc3)c(-c3ccccc3)c12	-0.5	11.0	x	-2.5	89.1*	0.8	98.3*	79.0*
CSc1ncccc1C(=O)OCC(=O)NC(C)CCc1ccccc1 (centres undefined)	x	-2.2	6.6	2.7	0.2	6.2	x	x
COc1cc(/C=N/Nc2ccccc2[N+](=O)[O-])cc(OC)c1O	-3.5	26.8	9.2	-3.7	-13.2	6.9	x	x
COC(=O)C1=CN(Cc2ccc(OC)cc2)C=C(C(=O)OC)C1c1ccsc1	-98.8	1.6	-6.3	1.2	97.9*	-4.7	130.9*	86.5*
Cc1cc(S(=O)(=O)NCc2ccc3c(c2)OCO3)ccc1F	1.0	6.6	-11.4	0.2	87.3*	-13.0	74.2*	96.4*
O=C(NCc1ccccc1Cl)C1=CC=CN2CCS(=O)(=O)N=C12	x	11.0	-3.4	-0.2	35.8*	2.0	+	+
Cc1cc(C)c2nc(NCCCNC(=S)NCCCN(C)C)c(C#N)cc2c1	-71.1	0.9	1.6	-3.9	58.5*	45.8	52.2*	42.8*
O=C(N/N=C/C=C/c1ccccc1)c1cccnc1	-7.8	24.5	-2.7	2.9	1.1	-6.4	x	x
COc1ccccc1-c1csc(C(C)(NC(C)=O)c2ccccc2)n1 (centres undefined)	x	3.1	x	x	-0.1	x	x	x
O=C1c2ccccc2NC(c2ccccc2)N1Cc1ccco1 (centres undefined)	-1.1	-9.4	1.3	1.3	51.0*	2.9	3.2	0.8
O=C(NCCc1ccccc1)C1CCC(CNS(=O)(=O)c2cccc3cccnc23)CC1 (centres undefined)	-0.3	-5.3	-14.4	-1.3	-1.9	-4.4	x	x
CCc1cc(C(=O)N(CC(C)C)c2c(N)n(Cc3ccccc3)c(=O)[nH]c2=O)sc1C	-1.5	10.3	-0.2	2.0	6.0	-0.4	x	x
O=C(N/N=C\C=C\c1ccco1)c1cc(-c2ccc3ccccc3c2)n[nH]1	18.5	16.9	-9.2	-2.5	-2.8	98.7	x	x
COc1ccc2cc(C#N)c(N3CCOCC3)nc2c1	-7.5	5.2	0.6	1.0	36.8*	5.3	66.1*	62.7*
CCN(CC)C(=O)COc1c(-c2ccco2)oc2ccccc2c1=O	-4.7	33.3*	3.9	-2.7	27.4*	-5.8	155.6*	154.7*
CCC1(CC)NC(=O)N(CC(=O)OCC(=O)Nc2ncc(Cl)cc2Cl)C1=O	9.1	3.8	7.2	-1.7	4.8	-0.8	x	x
C=CCC1NS(=O)(=O)O[C@H](CCCC)[C@@H]1O (some centres undefined)	-1.1	6.0	1.1	1.7	-4.6	2.2	x	x
CC(C)(C)Cc1c(-c2cccc(Br)c2)nc2ccc(Br)cn12	x	x	x	x	1.8	x	x	x
Cc1cc(Br)ccc1SCC(=O)OCC(=O)Nc1ccc2[nH]c(=O)[nH]c2c1	x	-4.8	4.3	-1.1	0.0	-3.9	x	x
Cc1ccc(C(=O)/C=C/Nc2ccccc2C(N)=O)o1	-36.9	20.0	4.2	-0.8	31.8*	-0.4	41.5*	23.8*
CC(=O)Nc1cc(-c2ccc(C(=O)N3CCOCC3)cc2)cn2c(-c3ccc(F)c(Cl)c3)cnc12	x	4.5	x	x	-0.7	x	x	x
COc1ccc(CC(=O)Nc2ccc(-c3cn4ccc(C)cc4n3)cc2)cc1	-0.9	5.1	-22.1	0.0	58.5*	66.4	167.9*	143.3*
COc1ccc(C(C(=O)NC2CCCCC2)N(CC2CCCO2)C(=O)C2COc3ccccc3O2)cc1OC (centres undefined)	-0.1	-0.9	-6.9	3.2	2.3	7.7	x	x
OC(c1ccc(F)cc1)c1ncc(-c2cccc3ccccc23)[nH]1 (centres undefined)	x	-3.6	x	x	48.9*	x	5.0	-3.9
COc1ccc2cc(C(=O)C3CCCN(Cc4ccccn4)C3)ccc2c1 (centres undefined)	-0.3	6.1	1.4	-2.2	40.7*	87.5	+	+
COC(=O)c1ccc2cc(C)cc(C)c2n1	x	x	x	x	58.8*	x	12.4	14.7*
CCNC(=S)Nc1ccc2c(c1)c(=O)n(C)n2Cc1cccc(C(F)(F)F)c1	x	3.1	x	x	80.5*	x	190.1*	149.7*
